Screening data: PubChem, National Center for Advancing Translational Sciences (NCATS)
Hits are enriched below; roughly 2.1% of the tested compounds scored in any of these assays.
TSG101-PTAP inh: blocks PTAP/TSG101 interaction to inhibit HIV-1 budding | Fluorescence polarization, FITC-PTAP peptide / Tsg101 binding | Potency, µM (series often up to 115 µM), without a hit: top-dose activity change, negative = inhibition, actives largely listed as inhibitors | 340,000 tested, under 10 active | AID 493005; active = well fitted inhibition curve with a large enough effect in the main read-out, with a control signal flat, not every such curve was filed as active; inconclusive = small, poorly fitted or top-dose-only effect, or effect the other way, or a change in a side signal; inactive = no such curve, though single readings can be large or run the other way; also: % of control where 0% means no effect
Target sequence (Q99816 whole entry, looked up): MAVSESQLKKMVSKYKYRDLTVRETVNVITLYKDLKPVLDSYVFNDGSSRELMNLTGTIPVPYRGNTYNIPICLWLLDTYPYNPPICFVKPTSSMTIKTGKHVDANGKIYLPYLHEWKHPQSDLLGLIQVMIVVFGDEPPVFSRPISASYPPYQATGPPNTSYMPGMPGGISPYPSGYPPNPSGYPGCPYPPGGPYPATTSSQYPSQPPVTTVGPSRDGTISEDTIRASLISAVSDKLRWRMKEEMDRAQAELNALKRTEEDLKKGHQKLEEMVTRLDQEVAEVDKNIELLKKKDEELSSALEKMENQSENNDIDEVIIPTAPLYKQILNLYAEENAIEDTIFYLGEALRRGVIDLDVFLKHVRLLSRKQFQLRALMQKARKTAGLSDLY
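Steps: Tsg101 binding domain dispensed (10 uM final), compounds pinned in DMSO, FITC-labeled PTAP-motif peptide added (50 nM final); after 20 min binding at room temperature, polarization measured.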
Abeta yeast res: restores growth of yeast expressing A-beta42 peptide; yeast expressing A-beta42, growth rescue, OD600, 48 h; response scale: 0% DMSO, 100% iron-clioquinol control; Potency, µM (series often up to 46.1 µM), actives largely listed as activators; 410,000 compounds, 0.063% hits; also: nearly all actives have a fitted effect of over 55% in size
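Growth rescue measured by 600 nm absorbance after 48 h yeast culture at 30 C with compound. Values normalized between DMSO and an equimolar ferric chloride plus clioquinol control.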
FUS suppressor: rescues growth of FUS-expressing yeast | S. cerevisiae FUS-expressing, growth rescue, OD600, 24 h | Potency, µM (doses to about 76.6 µM), hits mostly activators | 390,000 compounds, 0.24% hits;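 also: plate controls were DMSO vehicle for no effect and reference control for full effect; nearly all actives have a fitted effect of over 55% in size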
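Read-out: OD at 600 nm after 24hr at 30C, reporting rescue of FUS-induced yeast toxicity. Cells at OD 0.005 in galactose (2%) minimal medium; compounds tested in a dilution series; CP55940 titration from 92uM final as control.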
aSyn yeast inh: inhibitors of alpha-synuclein toxicity in yeast. Yeast expressing alpha-synuclein, growth rescue, BacTiter-Glo, 24 h. Potency, µM (titrated, usually from 46.1 µM), for the others: top-dose growth rescue (activation), hits mostly activators. 370,000 compounds, 0.14% hits; also: % of control where 0% means no effect; nearly all actives have a fitted effect of over 65% in size
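Screening used galactose-induced yeast with toxic alpha-synuclein levels, exposed to compound for 24 hr at 30 deg C. Cell growth, read with BacTiter-Glo luminescence, gave the measured signal.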
TDP43 rescue: TDP-43 toxicity inhibition in yeast. Potency, µM (titrated, usually from 46.1 µM), for inactives: at the top dose growth rescue (activation), usual class: activators. 410,000 compounds, 1.8% hits. TDP-43 expressing yeast growth rescue, BacTiter-Glo, 24 h. AID 652104; also: % of control where 0% means no effect; nearly all actives have a fitted effect of over 50% in size
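Yeast expressing TDP-43 (pregrown in raffinose, seeded at OD600=0.02 in galactose medium) exposed to compounds 24 hr at 30 deg C. Growth read by BacTiter-Glo luminescence; rescue of toxicity appears as increased signal.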
* = called active by the depositor; i = inactive; ? = inconclusive; nt = no result shown; [ ] = dose if it differs, or a comment. Unless noted, calls follow the shape of the dose curve; as a rule, active = well fitted curve in the direction sought with a large enough effect; inconclusive = small, poorly fitted or top-dose-only effect, or another doubt; inactive = no such curve, though single readings can be large; an effect the other way counts as inactive or inconclusive. Potency is read from the fitted curve at half-maximal effect.

SMILES	TSG101-PTAP inh	Abeta yeast res	FUS suppressor	aSyn yeast inh	TDP43 rescue
COc1ccc(NC(=O)c2sccc2OS(=O)(=O)N(C)C)cc1	5%	i	i	2%	-8%
COc1ccc(Cc2c(-c3ccccc3)nc3c4ccccc4ccn23)c(C)c1	nt	i	i	17%	11µM*
Clc1ccccc1COc1ccccc1-c1nnco1	0%	i	i	15%	3.2µM*
Cc1ccc(CNC(=O)CN2C(=O)C3(SCC(=O)N3c3cc(C)cc(C)c3)c3ccccc32)cc1 (centres undefined)	nt	i	i	nt	0%
CC(=O)N1CCc2c(sc3c2c(=O)n(Cc2ccccc2)c(=O)n3Cc2ccccc2Cl)C1	nt	i	i	nt	16µM*
O=C(NCCc1csc2nc(-c3ccc(F)cc3)nn12)c1ccco1	nt	i	i	nt	0%[9.22 µM]
CCc1cccc(C)c1NC(=O)CN1CCN(S(=O)(=O)c2ccc(C(C)(C)C)cc2)CC1	-4%	i	35µM*	17%	-9%
Cc1cccc(Nc2c3c(nc4nncn24)CCC3)c1C	nt	i	i	nt	?
COCCN1CC(=O)N(c2cccc(C)c2C)C(c2ccc(Cl)cc2)C1=O (centres undefined)	-5%	i	i	5%	7%
NC(=O)[C@H](Cc1cc2ccccc2s1)NC(=O)[C@@H]1CC2(CC(c3cccc(NC(=O)[C@@H]4CCC(=O)N4)c3)=NO2)CN1C(=O)/C=C/c1c(F)cccc1Cl (some centres undefined)	0%	i	?	-8%	10%
Cc1ccc(S(=O)(=O)C(CNC(=O)c2ccccc2F)c2cccs2)cc1 (centres undefined)	nt	i	i	nt	0%[9.22 µM]
C/C(=N\Nc1nc(C)c(C)s1)c1ccc([N+](=O)[O-])cc1	-1%	i	i	-7%	13µM*
COc1ccc(-c2nc(CCNC(=O)c3cccs3)cs2)cc1	0%	i	i	-31%	?
O=C(NC(=S)Nc1ccc(-c2ccccc2)cc1)c1ccccc1	-4%	i	i	14%	-7%
O=c1c2c3c(sc2nc(NCCO)n1CCc1ccccc1)CCCCC3	-1%	i	?	-12%	14µM*
COc1ccc(C(=O)Nc2ccc(OCc3cc(=O)n4ccccc4n3)cc2)cc1	nt	i	i	nt	24%
COc1ccc(CN(C)C(=S)Nc2ccc(Cl)cc2)cc1	-6%	11µM*	i	-18%	12%
CC(C)(Oc1ccc(Cl)cc1)C(=O)Nc1nc2ccc(S(C)(=O)=O)cc2s1	nt	i	?	nt	13µM*
Cc1ccc(-c2nc3sccn3c2Nc2ccccc2C)cc1	nt	i	?	nt	35µM*
O=C(O)c1ccccc1C(=O)N1N=C2/C(=C/c3cccc([N+](=O)[O-])c3)CCCC2C1c1cccc([N+](=O)[O-])c1 (centres undefined)	-11%	i	25µM*	1%	-13%
CC(C)CN1C(=O)C[C@]2(C(=O)N(C)c3ccc(NS(=O)(=O)C4CCCCC4)cc32)C1c1ccccc1 (some centres undefined)	nt	nt	i	nt	nt
O=[N+]([O-])c1ccccc1/C=N/n1c(C2CCCCC2)n[nH]c1=S	-5%	i	i	3%	32µM*
COc1ccc(C(C)C)cc1S(=O)(=O)NCCc1c(C)[nH]c2c(Cl)cccc12	nt	i	i	nt	6.3µM*
Clc1cccc(CNc2ccn3nc(-c4ccccc4)cc3n2)c1	nt	?	i	?	13µM*
CN(Cc1cnc2nc(N)nc(N)c2n1)c1ccc(C(=O)NC(CCC(=O)O)C(=O)O)cc1 (centres undefined)	-11%	i	nt	2%	16µM*
SMILES	TSG101-PTAP inh	Abeta yeast res	FUS suppressor	aSyn yeast inh	TDP43 rescue
CCCC(=O)OCc1cnc(C)c2oc(=O)c(C(=O)Nc3ccccc3)cc12	nt	i	i	-6%	22%
Cc1nn2c(=O)cc(COC(=O)c3ccc(NC(=O)COc4ccccc4F)cc3)nc2s1	nt	i	i	nt	6%
C=CCNC(=O)C1CCN(c2cncnc2)CC1	nt	nt	i	nt	nt
CCCCCCCCN1C(=O)[C@H](CC(=O)N2CCSCC2)C[C@@]2(C(=O)OCC)CCCC=C12	nt	i	?	-22%	24%
COc1cccc(NC(=O)COC(=O)/C=C/c2c(C)nn(-c3ccccc3)c2C)c1	-4%	i	i	-17%	20µM*
Nc1c(C(=O)Nc2ccc(OC(F)(F)F)cc2)nnn1Cc1ccccc1	nt	i	i	2%	22%
